Test results published in PubChem BioAssay.
For part of these data: Results with a measured potency or affinity are listed apart. Active and inactive are the calls of the source. Unless noted, no rule for the calls is given here.

How the values were obtained:
[1] = antimalarial activity against Dd2 strain (AID 2302;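 active = growth inhibition above 50% at the single 2 µM test dose, taken to imply half-maximal potency below 2 µM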;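 also: 0% = DMSO untreated growth and 100% = chloroquine plus artemisinin killed control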); conditions: P. falciparum Dd2 in RBCs, LDH growth readout, 72 h; at 2 µM; stronger effect = higher value
[2] = human hepatoma cell viability loss – ATP luminescence, cytotoxicity control for P. falciparum antimalarial project, primary screen (AID 2303;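 active = inhibition above 50%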;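 also: 0% = DMSO wells and 100% = digitonin-killed cells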); conditions: HepG2 viability, 24-48 h, at 10 µM, stronger effect = higher value
[3] = molecular target: L-lactate dehydrogenase (Plasmodium falciparum (isolate CDC / Honduras)) (UniProt Q27743); experiment: PfLDH activity inhibition – cell lysate, 3D7 strain, counter-screen for P. falciparum growth inhibition project (AID 2304);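 also: 0% = vehicle and 100% = reference inhibitor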; conditions: P. falciparum 3D7 crude extract, LDH APAD/NBT absorbance; at 2 µM; stronger effect = higher value
Chain of L-lactate dehydrogenase (Plasmodium falciparum (isolate CDC / Honduras)) (Q27743 whole entry, looked up): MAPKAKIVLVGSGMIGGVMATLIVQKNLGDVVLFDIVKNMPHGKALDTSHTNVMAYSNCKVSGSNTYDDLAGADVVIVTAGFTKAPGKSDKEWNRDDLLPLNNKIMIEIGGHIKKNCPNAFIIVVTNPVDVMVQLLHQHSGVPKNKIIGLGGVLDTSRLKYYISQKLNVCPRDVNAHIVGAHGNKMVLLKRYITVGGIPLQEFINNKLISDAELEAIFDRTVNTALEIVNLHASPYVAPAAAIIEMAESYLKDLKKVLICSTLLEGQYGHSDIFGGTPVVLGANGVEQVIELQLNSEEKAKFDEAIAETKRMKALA

[4] = inhibition of 3D7 malaria parasite growth – strain 3D7 (AID 2306);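 also: 0% = DMSO wells and 100% = chloroquine plus artemisinin control wells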; conditions: P. falciparum 3D7 erythrocytic growth, LDH absorbance, 72 h; at 2 µM; stronger effect = higher value
[5] = molecular target: Calcium-dependent protein kinase 1 (Plasmodium falciparum (isolate 3D7)) (UniProt P62344); experiment: PfCDPK1 kinase inhibitors, biochemical, TCAMS library (AID 1159585; cut-off not given, nearly all actives have IC50 up to about 0.98 µM;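 also: inhibitors leave more ATP so luminescence rises with inhibition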); conditions: recombinant PfCDPK1, Kinase-Glo ATP depletion luminescence
Chain of Calcium-dependent protein kinase 1 (Plasmodium falciparum (isolate 3D7)) (P62344 whole entry, looked up): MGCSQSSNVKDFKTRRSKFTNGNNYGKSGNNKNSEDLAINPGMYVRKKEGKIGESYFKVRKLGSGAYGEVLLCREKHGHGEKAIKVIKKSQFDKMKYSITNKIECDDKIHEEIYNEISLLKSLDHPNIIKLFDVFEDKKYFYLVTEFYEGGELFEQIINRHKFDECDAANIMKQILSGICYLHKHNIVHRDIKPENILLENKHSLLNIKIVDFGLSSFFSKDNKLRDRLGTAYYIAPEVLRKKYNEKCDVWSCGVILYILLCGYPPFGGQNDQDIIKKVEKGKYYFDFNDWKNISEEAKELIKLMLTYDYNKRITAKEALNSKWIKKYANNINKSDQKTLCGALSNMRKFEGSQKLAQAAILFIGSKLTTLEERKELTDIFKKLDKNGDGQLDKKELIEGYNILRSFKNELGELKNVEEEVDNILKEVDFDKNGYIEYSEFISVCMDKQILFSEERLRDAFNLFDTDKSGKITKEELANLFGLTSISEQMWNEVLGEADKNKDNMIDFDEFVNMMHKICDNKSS

[6] = molecular target: Plasmodium falciparum protein kinase 6 (PK6, PF3D7_1337100) (UniProt Q8IDW1); experiment: PfPK6 kinase inhibitors, biochemical, TCAMS library (AID 1159586); conditions: recombinant PfPK6, Kinase-Glo ATP depletion luminescence
Chain of Plasmodium falciparum protein kinase 6 (PK6, PF3D7_1337100) (Q8IDW1 1-305): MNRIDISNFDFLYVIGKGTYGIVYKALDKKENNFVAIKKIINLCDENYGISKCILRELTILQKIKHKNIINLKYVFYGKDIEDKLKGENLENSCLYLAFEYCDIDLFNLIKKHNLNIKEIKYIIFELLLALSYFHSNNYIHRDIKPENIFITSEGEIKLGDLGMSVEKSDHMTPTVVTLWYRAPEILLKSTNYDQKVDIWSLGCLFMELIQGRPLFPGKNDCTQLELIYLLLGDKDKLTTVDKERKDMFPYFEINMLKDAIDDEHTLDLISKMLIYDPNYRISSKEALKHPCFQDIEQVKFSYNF

[7] = molecular target: Protein kinase 7 (PK7), Plasmodium falciparum 3D7 (PF3D7_0213400) (UniProt Q7YTF7); experiment: inhibition of Plasmodium PK7 catalytic activity – biochemical, TCAMS antimalarial set, Kinase-Glo luminescence (AID 1159587); conditions: recombinant PfPK7, Kinase-Glo ATP depletion luminescence
Chain of Protein kinase 7 (PK7), Plasmodium falciparum 3D7 (PF3D7_0213400) (Q7YTF7 1-343): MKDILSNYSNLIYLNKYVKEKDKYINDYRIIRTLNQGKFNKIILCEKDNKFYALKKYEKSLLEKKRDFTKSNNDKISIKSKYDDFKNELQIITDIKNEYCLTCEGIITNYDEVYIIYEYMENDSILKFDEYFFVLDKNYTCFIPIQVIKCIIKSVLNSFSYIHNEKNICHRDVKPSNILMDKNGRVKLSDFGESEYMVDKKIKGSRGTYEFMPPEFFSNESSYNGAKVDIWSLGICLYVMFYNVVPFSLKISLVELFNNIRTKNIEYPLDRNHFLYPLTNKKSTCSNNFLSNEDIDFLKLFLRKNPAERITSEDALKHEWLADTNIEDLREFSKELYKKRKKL

[8] = molecular target: Calcium-dependent protein kinase 4 (Plasmodium falciparum (isolate 3D7)) (UniProt Q8IBS5); experiment: PfCDPK4 kinase inhibitors, biochemical, TCAMS library (AID 1159588; cut-off not given, nearly all actives have IC50 up to about 0.91 µM); conditions: recombinant PfCDPK4, Kinase-Glo ATP depletion luminescence
Chain of Calcium-dependent protein kinase 4 (Plasmodium falciparum (isolate 3D7)) (Q8IBS5 whole entry, looked up): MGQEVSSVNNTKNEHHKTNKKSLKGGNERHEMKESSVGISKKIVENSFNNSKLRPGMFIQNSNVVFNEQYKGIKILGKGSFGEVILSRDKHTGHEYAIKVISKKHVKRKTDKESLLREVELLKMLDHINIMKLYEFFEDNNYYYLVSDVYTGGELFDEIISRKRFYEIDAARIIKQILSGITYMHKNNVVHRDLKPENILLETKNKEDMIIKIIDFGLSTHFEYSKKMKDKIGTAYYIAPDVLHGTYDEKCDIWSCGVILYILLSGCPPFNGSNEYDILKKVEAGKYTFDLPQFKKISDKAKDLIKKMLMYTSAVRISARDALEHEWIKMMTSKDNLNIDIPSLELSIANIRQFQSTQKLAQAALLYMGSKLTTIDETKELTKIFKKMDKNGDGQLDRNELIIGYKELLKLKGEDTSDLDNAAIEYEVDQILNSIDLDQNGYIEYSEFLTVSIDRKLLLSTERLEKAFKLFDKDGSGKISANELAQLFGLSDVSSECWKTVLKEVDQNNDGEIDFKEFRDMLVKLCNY

COc1ccc(NC(=O)c2ccc(C=Cc3ccc(C(F)(F)F)cc3)cc2)cc1N1CCN(C)CC1
active: growth inhibition [4] 99%
inactive: growth inhibition [1] 47% | inhibition [2] 46% | inhibition [3] -6% | outcome [5] | outcome [6] | outcome [7] | outcome [8]

CC(=O)Nc1ccc(C(=O)Nc2cccc(-c3cccc(-c4nc5ccc(C(F)(F)F)cc5[nH]4)c3)c2)cn1
active: growth inhibition [1] 97% | growth inhibition [4] 101%
inactive: inhibition [2] 8% | inhibition [3] -2% | outcome [5] | outcome [6] | outcome [7] | outcome [8]

CCn1c(SC)nnc1C1CCCN(CC(=O)Nc2nc3ccc(OC)cc3s2)C1 (centres undefined)
inactive: inhibition [2] -3% | inhibition [3] 0% | outcome [5] | outcome [6] | outcome [7] | outcome [8]
active: growth inhibition [1] 81% | growth inhibition [4] 97%
